Assay results published in PubChem BioAssay AID1159580 (chemical genetic matrix, 2015).
Where “and” joins values, the source holds several entries; their conditions need not be identical. Equal entries are not always repeated. Among all 5,500 compounds or so, about 2,000 (36%) were called active. About 18% were inconclusive and are not listed. Rule as the data show it: active = normalized growth mostly below about 0.91 (no sharp cut-off); inconclusive = no clear call, values can overlap the other calls; inactive = mostly above about 0.92. Some of the results follow.

Assay: chemical genetic growth profiling, strain panel (AID 1159580);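 also: tested at 20 µM; growth read once vehicle control cultures reached saturation at 30 °C; 1 = growth at the plate median or of vehicle wells; lower values mean less growth of the strain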
Details: growth OD

Measured: normalized growth

O=C1NCC2(CCN(CCc3ccccc3)CC2)O1
inactive: S. cerevisiae deletion strains, locus YKL009W, strain mrt4, active compounds read low 0.986 | S. cerevisiae deletion strains, locus YKL068W, active compounds read low 0.995 | S. cerevisiae deletion strains, locus YKL085W, strain MDH1 (second series), active compounds read low 0.995 | S. cerevisiae deletion strains, locus YKL085W, strain MDH1, active compounds read low 0.995 | S. cerevisiae deletion strains, locus YKL160W, strain elf1, active compounds read low 0.97 | S. cerevisiae deletion strains, locus YKL190W, strain CNB1, active compounds read low 1 | S. cerevisiae deletion strains, locus YKR001C, strain vps1, active compounds read low 0.999 | S. cerevisiae deletion strains, locus YKR026C, strain gcn3, active compounds read low 0.939 | S. cerevisiae deletion strains, locus YKR091W, strain srl3, active compounds read low 1.01 | S. cerevisiae deletion strains, locus YLL001W, strain dnm1, active compounds read low 0.945 | S. cerevisiae deletion strains, locus YLL026W, active compounds read low 1 | S. cerevisiae deletion strains, locus YLL041C, strain sdh2, active compounds read low 0.999 | S. cerevisiae deletion strains, locus YLR027C, strain aat2, active compounds read low 0.995 | S. cerevisiae deletion strains, locus YLR039C, strain RIC1, active compounds read low 1 | S. cerevisiae deletion strains, locus YLR058C, strain SHM2, active compounds read low 1.01 | S. cerevisiae deletion strains, locus YLR102C, strain apc9, active compounds read low 0.999 | S. cerevisiae deletion strains, locus YLR113W, strain HOG1, active compounds read low 0.964 | S. cerevisiae deletion strains, locus YLR221C, strain rsa3, active compounds read low 1 | S. cerevisiae deletion strains, locus YLR258W, strain gsy2, active compounds read low 1 | S. cerevisiae deletion strains, locus YLR262C, strain YPT6 (second series), active compounds read low 0.981 | S. cerevisiae deletion strains, locus YLR262C, strain YPT6, active compounds read low 0.968 | S. cerevisiae deletion strains, locus YLR268W, strain sec22, active compounds read low 1.04 | S. cerevisiae deletion strains, locus YLR320W, strain mms22, active compounds read low 1.02 | S. cerevisiae deletion strains, locus YLR330W, strain CHS5, active compounds read low 1.01 | S. cerevisiae deletion strains, locus YLR342W, strain FKS1 (second series), active compounds read low 1.01 | S. cerevisiae deletion strains, locus YLR342W, strain FKS1, active compounds read low 0.994 | S. cerevisiae deletion strains, locus YLR357W, strain rsc2, active compounds read low 0.981 | S. cerevisiae deletion strains, locus YLR370C, strain arc18, active compounds read low 0.989 | S. cerevisiae deletion strains, locus YLR371W, strain rom2, active compounds read low 1.01 | S. cerevisiae deletion strains, locus YLR384C, strain iki3, active compounds read low 0.988 | S. cerevisiae deletion strains, locus YLR418C, strain cdc73, active compounds read low 0.981 | S. cerevisiae deletion strains, locus YML016C, strain PPZ1, active compounds read low 1 | S. cerevisiae deletion strains, locus YML032C, strain rad52, active compounds read low 1.02 | S. cerevisiae deletion strains, locus YML120C, strain ndi1, active compounds read low 0.984 | S. cerevisiae deletion strains, locus YML124C, strain tub3, active compounds read low 0.996 | S. cerevisiae deletion strains, locus YMR058W, strain fet3, active compounds read low 0.979 | S. cerevisiae deletion strains, locus YMR078C, strain ctf18, active compounds read low 1 | S. cerevisiae deletion strains, locus YMR125W, strain sto1, active compounds read low 0.97 | S. cerevisiae deletion strains, locus YMR129W, active compounds read low 0.98 | S. cerevisiae deletion strains, locus YMR205C, strain PFK2, active compounds read low 1.01 | S. cerevisiae deletion strains, locus YMR223W, strain ubp8, active compounds read low 0.978 | S. cerevisiae deletion strains, locus YMR231W, strain pep5, active compounds read low 0.994 | S. cerevisiae deletion strains, locus YMR263W, strain SAP30, active compounds read low 1.02 and 1 | S. cerevisiae deletion strains, locus YMR307W, strain GAS1, active compounds read low 0.884 | S. cerevisiae deletion strains, locus YNL067W, strain RPL9B, active compounds read low 1.02 | S. cerevisiae deletion strains, locus YNL071W, strain lat1, active compounds read low 1.01 | S. cerevisiae deletion strains, locus YNL128W, strain TEP1, active compounds read low 1.02 | S. cerevisiae deletion strains, locus YNL153C, strain GIM3, active compounds read low 1.02 and 1.04 | S. cerevisiae deletion strains, locus YNL175C, strain NOP13, active compounds read low 1.01 | S. cerevisiae deletion strains, locus YNL183C, strain NPR1, active compounds read low 0.904 | S. cerevisiae deletion strains, locus YNL197C, strain WHI3, active compounds read low 0.992 | S. cerevisiae deletion strains, locus YNL209W, strain ssb2, active compounds read low 0.998 | S. cerevisiae deletion strains, locus YNL224C, strain SQS1, active compounds read low 0.995 | S. cerevisiae deletion strains, locus YNL233W, strain BNI4, active compounds read low 1.02 | S. cerevisiae deletion strains, locus YNL248C, strain rpa49, active compounds read low 1.01 | S. cerevisiae deletion strains, locus YNL250W, strain rad50, active compounds read low 1 | S. cerevisiae deletion strains, locus YNL271C, strain bni1, active compounds read low 1.01 | S. cerevisiae deletion strains, locus YNL298W, strain CLA4, active compounds read low 0.989 | S. cerevisiae deletion strains, locus YNL307C, strain MCK1, active compounds read low 1.01 | S. cerevisiae deletion strains, locus YNL322C, strain KRE1 (second series), active compounds read low 0.999 | S. cerevisiae deletion strains, locus YNL322C, strain KRE1, active compounds read low 1 and 1.01 | S. cerevisiae deletion strains, locus YNR049C, strain mso1, active compounds read low 0.987 | S. cerevisiae deletion strains, locus YNR052C, strain pop2, active compounds read low 1 | S. cerevisiae deletion strains, locus YOL006C, strain TOP1, active compounds read low 1.07 | S. cerevisiae deletion strains, locus YOL012C, strain htz1 0.911 | S. cerevisiae deletion strains, locus YOL147C, strain pex11, active compounds read low 0.996 | S. cerevisiae deletion strains, locus YOR001W, strain rrp6, active compounds read low 0.985 | S. cerevisiae deletion strains, locus YOR061W, strain CKA2, active compounds read low 1.01 | S. cerevisiae deletion strains, locus YOR069W, strain VPS5, active compounds read low 0.99 | S. cerevisiae deletion strains, locus YOR070C, strain gyp1, active compounds read low 1 | S. cerevisiae deletion strains, locus YOR080W, strain dia2, active compounds read low 0.988 | S. cerevisiae deletion strains, locus YOR083W, strain WHI5 (second series), active compounds read low 1 | S. cerevisiae deletion strains, locus YOR083W, strain WHI5, active compounds read low 0.988 | S. cerevisiae deletion strains, locus YOR106W, strain vam3, active compounds read low 0.979 | S. cerevisiae deletion strains, locus YOR136W, strain idh2, active compounds read low 0.988 | S. cerevisiae deletion strains, locus YOR144C, strain elg1, active compounds read low 1 | S. cerevisiae deletion strains, locus YOR184W, strain ser1, active compounds read low 0.993 | S. cerevisiae deletion strains, locus YOR231W, strain MKK1, active compounds read low 0.979 | S. cerevisiae deletion strains, locus YOR265W, strain rbl2, active compounds read low 0.999 | S. cerevisiae deletion strains, locus YOR270C, strain vph1, active compounds read low 0.975 | S. cerevisiae deletion strains, locus YOR290C, strain snf2, active compounds read low 1 | S. cerevisiae deletion strains, locus YOR316C, strain cot1, active compounds read low 0.999 | S. cerevisiae deletion strains, locus YPL051W, strain arl3, active compounds read low 0.995 | S. cerevisiae deletion strains, locus YPL055C, strain LGE1, active compounds read low 0.993 and 1 | S. cerevisiae deletion strains, locus YPL078C, strain atp4, active compounds read low 0.991 | S. cerevisiae deletion strains, locus YPL106C, strain sse1, active compounds read low 1 | S. cerevisiae deletion strains, locus YPL240C, strain hsp82, active compounds read low 0.986 | S. cerevisiae deletion strains, locus YPL241C, strain CIN2, active compounds read low 1.01 | S. cerevisiae deletion strains, locus YPL256C, strain CLN2, active compounds read low 0.986 | S. cerevisiae deletion strains, locus YPR119W, strain clb2, active compounds read low 1 | S. cerevisiae deletion strains, locus YPR141C, strain kar3, active compounds read low 0.997 | S. cerevisiae deletion strains, locus YPR163C, strain tif3, active compounds read low 1.01 | S. cerevisiae deletion strains, locus YPR167C, strain met16, active compounds read low 1 | S. cerevisiae deletion strains, strain wtn01, active compounds read low 0.997 | S. cerevisiae strains, strain wild type, active compounds read low 1.01
